# Results reported in PubChem BioAssay (NCI).
# About 79,000 compounds went through this panel and 15% of them were active in at least one assay; those are over-represented in the sample as a whole. Active and inactive are the calls of the source. Rule as the data show it: active = growth inhibition above about 70%; inactive = the rest.
# Experiment: NCI Yeast Anticancer Drug Screen. Data for the rad50 strain (AID 155);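 also: 0% = growth of vehicle-only cultures of the same strain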
# Details: S. cerevisiae rad50 strain growth inhibition; at 50.0 µM (retest, dose inferred, filed as 5.0); hits give high values
# Method in brief: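 Growth of the mutant yeast was measured after compound exposure and referenced to vehicle-treated cultures.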
row,SMILES,growth inhibition
1,N#Cc1c(SCc2ccc(Cl)cc2)nsc1Nc1ccc(Cl)cc1,95% (active)
2,CC(CO)(Nc1ccc([N+](=O)[O-])cc1[N+](=O)[O-])C(=O)O (stereo not drawn),99% (active)
3,O=[N+]([O-])/C(C(Cl)=C(Cl)Cl)=C(/Nc1ccccc1)Sc1ccccc1,99% (active)
4,CC(SCc1ccccc1)C(=O)O (stereo not drawn),10% (inactive)
5,O=C1C2(Cl)C(Cl)=C(Cl)C1(Cl)C1(Cl)C(Cl)=C(Cl)C(=O)C21Cl (stereo not drawn),88% (active)
6,O=C(CNC(=O)c1ccccc1)Oc1c(Cl)c(Cl)c(Cl)c(Cl)c1Cl,61% (inactive)
7,CN(C)c1nc(NNS(=O)(=O)c2ccc(N)cc2)nc(N(C)C)n1,-17% (inactive)
8,CC1(C(Cl)(Cl)Cl)C=CC(O)(C#CC2(O)C=CC(C)(C(Cl)(Cl)Cl)C=C2)C=C1 (stereo not drawn),7% (inactive)
9,COCCN1C(=O)C2c3[nH]c4ccccc4c3C3CCC(C(C)(C)C)CC3C2C1=O (stereo not drawn),98% (active)
10,Cc1nc(N)sc1N=Nc1cccc(Cl)c1Cl,39% (inactive)
11,ClC1=C(Cl)C2c3ccccc3C1c1ccccc12,97% (active)
12,C=C/C=C/CC=C,38% (inactive)
13,C/C(=N\NC(=S)NCc1ccccc1)c1nccnc1C,98% (active)
14,COC(=O)c1cc(OC)c(OC)c(OC)c1,72% (active)
15,Nc1nc2c(ccc3ccccc32)s1,36% (inactive)
16,N=C(N)c1ccc(N=Nc2cc(/C=C/c3ccccc3)ccc2O)cc1,98% (active)
17,O=C1NC(=O)N(c2ccc([N+](=O)[O-])cc2)C1=O,3% (inactive)
18,O=C(Nc1cc(Cl)cc(Cl)c1)OCCCl,87% (active)
